Rows were chosen to be rich in hits. Some 22% of all compounds tested hit in one or more screens of this group.
E-sel TNF inh = E-selectin induction blockers in HUVEC – imaging, immunofluorescence, high content, primary screen; HUVEC TNFa-induced E-selectin immunofluorescence; inhibition, % at 2 µM; actives 0.71% (n = 120,000); AID 1246, 2008;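 active means inhibition above the batch mean plus 3 SD, and confirmed as a hit on visual image review, cut at about 43% in these data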;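 further: 0% = TNF-stimulated DMSO wells and 100% = unstimulated control wells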
CYP2C19 inh = blockers of cytochrome P450 2C19 activity – biochemical, luminescence, ADME assay, primary screen. inhibition, % at 5 µM. actives 21% (n = 96,000). CYP2C19 Supersomes, luciferin-H EGE luminescence, 30 min. P33261;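 active means CYP2C19 inhibition above a set limit at 5 µM in the primary screen, cut at about 50% in these data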;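 further: plate controls were negative control wells for no effect and 2.5 mM tranylcypromine positive control for full effect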
Target sequence (P33261 whole entry, looked up): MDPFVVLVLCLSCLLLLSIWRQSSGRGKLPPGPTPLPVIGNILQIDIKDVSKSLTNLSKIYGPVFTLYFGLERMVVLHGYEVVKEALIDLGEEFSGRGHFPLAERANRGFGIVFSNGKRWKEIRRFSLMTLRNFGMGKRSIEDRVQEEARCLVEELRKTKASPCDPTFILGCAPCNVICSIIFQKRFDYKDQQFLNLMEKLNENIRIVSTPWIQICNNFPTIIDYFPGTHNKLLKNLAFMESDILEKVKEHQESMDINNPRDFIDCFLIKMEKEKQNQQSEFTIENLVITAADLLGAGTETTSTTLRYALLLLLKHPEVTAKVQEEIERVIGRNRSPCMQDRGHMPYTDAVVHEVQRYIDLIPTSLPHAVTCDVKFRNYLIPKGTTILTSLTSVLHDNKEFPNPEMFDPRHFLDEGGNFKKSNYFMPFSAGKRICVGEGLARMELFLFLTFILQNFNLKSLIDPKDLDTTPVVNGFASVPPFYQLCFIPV
CYP2C19 act = human CYP2C19 activators, primary screen, biochemical, luminescence | recombinant CYP2C19, luciferin-H EGE luminescence; stronger effect = higher value; 0 = fully inhibited enzyme, 1 = untreated enzyme | 96,000 tested, under 10 active | activation factor at 5 µM | AID 1025, 2008;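 active means activation factor of at least 2 at 5 µM in the primary screen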;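 further: 0 = wells with 2.5 mM tranylcypromine and 1 = vehicle-only wells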
CYP2C9 act = human CYP2C9 activators, primary screen, biochemical, luminescence; Cytochrome P450 2C9 (Homo sapiens), P11712; recombinant CYP2C9, luciferin-H conversion; stronger effect = higher value; factor 1 = untreated enzyme, 0 = blocked; activation factor at 5 µM; actives 1.4% (n = 96,000);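 active means activation factor of 2 or more for CYP2C9 at a 5 µM dose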;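 further: 0 = sulfaphenazole-blocked wells and 1 = vehicle-only wells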
CYP2C9 inh = blockers of cytochrome P450 2C9 activity – biochemical, luminescence, ADME assay, primary screen; P11712; CYP2C9 Supersomes, luciferin-H conversion; inhibition, % at 5 µM; actives 20% (n = 96,000);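 active means blocking of liver enzyme CYP2C9 beyond about 50% at 5 µM, limit read from the data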
cytoskel mod = modifiers of F-actin cytoskeleton organization, primary screen, imaging, HUVEC, phalloidin staining, high-content imaging; actives 0.18% (n = 91,000); inhibition, % at 2 µM; HUVEC TNFa F-actin phalloidin imaging;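 active means inhibition above the batch mean plus 3 SD and confirmed as a hit by visual image inspection, cut at about 30% in these data, passing the limit was not always enough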
An asterisk follows results filed as active; x = no result shown.

SMILES	E-sel TNF inh	CYP2C19 inh	CYP2C19 act	CYP2C9 act	CYP2C9 inh	cytoskel mod
O=S(=O)(c1ccc(Cl)cc1)c1cnc(-c2cccnc2)nc1-c1ccccc1	34.4	51.5*	0.5	0.6	40.5	6.1
CCOC(=O)c1ccc(COC(=O)c2nonc2N)cc1	x	28.0	0.7	0.6	44.6	-35.2
Cc1cc2cc(CN(C(=O)C3CC3)C3CCCC3)c3nnnn3c2cc1C	-15.0	95.6*	0	0.3	71.6*	x
COC(=O)C(NC(=O)c1ccccc1)(Nc1nccs1)C(F)(F)F (stereo not given)	10.0	22.6	0.8	0.8	23.3	-26.9
CCOC(=O)CSc1nc(Nc2ccc3c(c2)OCO3)c2ccccc2n1	-8.7	85.6*	0.1	0	98.2*	9.4
COc1ccc(OC)c(NC(=O)C2=C(C)Nc3ncnn3C2c2cccs2)c1 (stereo not given)	x	13.6	0.9	1	-1.0	x
CCC(=O)N1CCc2cc(S(=O)(=O)CCC(=O)NCCc3ccc(OC)c(OC)c3)ccc21	x	27.6	0.7	0.4	55.1*	0.8
O=C(NCC(=O)N(Cc1ccccc1)C(C(=O)NC1CCCC1)c1ccco1)c1ccco1 (stereo not given)	-30.4	47.2	0.5	1	-3.2	-18.4
Cc1cc(N2C3CCC2CC(O)(c2ccc(F)cc2)C3)nc(-c2ccccc2)n1 (stereo not given)	x	93.7*	0.1	0	100.0*	6.4
Cc1[nH][nH]c(=O)c1C(c1ccc(-c2ccc(C(=O)O)cc2)o1)c1c(C)[nH][nH]c1=O	-28.0	x	x	x	x	x
Cc1cccc(C(C)(C)C)c1OCCCCN1CCCC1	-6.0	1.6	1	1.1	-5.0	-42.7
Cc1ccccc1CNC(=O)Cc1ccccc1[N+](=O)[O-]	-4.5	x	x	x	x	x
COc1cc(C2c3c(n[nH]c3C)C(=O)N2c2ccc(C)cc2)ccc1O (stereo not given)	-17.9	38.1	0.6	0.6	43.7	x
CC(NC(=O)CCCCCN1C(=O)c2ccccc2C1=O)c1ccc2c(c1)CCCC2 (stereo not given)	39.5	49.4	0.5	0.1	91.5*	39.9
CCCCc1nn(-c2cc(Cl)ccc2OC)c2c1C(=O)CC(C)(C)C2	-1.4	44.2	0.6	0.4	55.8*	3.2
CS(=O)(=O)c1ccc(Cl)c(NC(=O)COC(=O)CNC(=O)c2ccc(Br)o2)c1	2.0	-20.0	1.2	1.3	-29.0	-46.7
CC(=O)NC(Cc1c[nH]c2ccccc12)C(=O)OCC(=O)Nc1cc(C)on1 (stereo not given)	-16.1	87.2*	0.1	0.2	84.1*	-7.0
COc1cccc(N(C(=O)CNC(=O)c2ccco2)C(C(=O)NC2CCCCC2)c2ccncc2)c1 (stereo not given)	x	57.1*	0.4	0.2	76.0*	26.2
Cc1ccc(Sc2cc(C(F)(F)F)nc(N(C)C)n2)cc1	16.3	-15.6	1.2	1.1	-12.5	9.8
COc1ccc(/C=N/NC(=O)CCc2c(C)n[nH]c2C)cc1O	11.5	9.9	0.9	0.4	64.5*	x
Cc1ccc(C)c(Cn2c(C(C)O)nc3ccccc32)c1 (stereo not given)	-30.5	31.7	0.7	1	0.7	-12.5
Cc1nc(SCC(=O)NCc2ccco2)[nH]c(=O)c1C	2.4	-17.0	1.2	1.1	-7.5	-17.0
COC(=O)c1nnn(-c2nonc2N)c1CSCCO	-28.9	20.9	0.8	0.9	6.1	17.1
O=C(O)CNS(=O)(=O)c1cc(Cl)c(Cl)cc1Cl	-25.2	14.3	0.9	1.1	-14.4	-15.4
c1ccc2c3c(cc(N4CCOCC4)c2c1)OC1(N2CCOCC2)CCCCC1O3 (stereo not given)	-1.0	95.1*	0	0.2	79.5*	27.7
SMILES	E-sel TNF inh	CYP2C19 inh	CYP2C19 act	CYP2C9 act	CYP2C9 inh	cytoskel mod
CC(C)n1c(=S)[nH]c2ccccc21	x	28.9	0.7	3*	-201.5	4.0
CCCCNC(=O)n1c(=O)oc2ccc(Cl)cc21	-5.7	17.2	0.8	0.8	18.6	10.4
Cc1nc(NC2=NCN(CCCN3CCOCC3)CN2)nc2c(C)cccc12	-13.0	2.1	1	1.1	-13.5	17.3
Cc1ccc(S(=O)(=O)Cn2nnnc2C(c2ccccn2)N2CCN(c3ccccc3)CC2)cc1 (stereo not given)	-26.9	72.4*	0.3	0.3	68.5*	-20.4
Cc1noc(/C=C/N(C)C)c1S(=O)(=O)N1CCCC(C(=O)NC2CCCCC2)C1 (stereo not given)	x	10.1	0.9	0.6	44.0	-7.2
Cc1ccc(S(=O)(=O)N2CCN(C(=O)C3COc4ccccc4O3)CC2)cc1C (stereo not given)	79.0*	4.2	1	1.1	-13.2	8.9
N#C/C(=C\c1cn(CCOc2ccccc2)c2ccccc12)C(=O)NCC1CCCO1 (stereo not given)	x	57.7*	0.4	0.1	92.4*	-13.3
Cc1nc2ccccc2c(=O)n1NC(=O)COc1ccccc1	-1.9	6.3	0.9	0.5	47.1	x
CCc1c(C)c(C#N)c2nc3ccccc3n2c1Nc1c(C)n(C)n(-c2ccccc2)c1=O	-0.9	-1.4	1	0.8	23.7	8.1
COc1ccccc1CNC(=O)Nc1cccs1	8.7	87.5*	0.1	0.6	41.1	x
CCOC(=O)N1CCC2(CC1)C(C#N)=C(N)Oc1n[nH]c(C)c12	9.0	50.0*	0.5	0.7	33.4	16.2
CCOC1(c2ccccc2)OC(=O)c2ccccc21 (stereo not given)	2.7	x	x	x	x	x
C=CCOc1ccc(C2N3CC4(CC)CN2CC(CC)(C3)C4=O)cc1 (stereo not given)	-46.0	-4.7	1	1.1	-11.9	x
C=CCn1c(SCC(=O)OC)nc2sc3c(c2c1=O)CCN(C)C3	-35.8	59.8*	0.4	0.8	23.2	-24.1
COc1cc(-c2nnc(-c3ccc(S(=O)(=O)c4ccccc4)cc3)o2)cc(OC)c1OC	-10.0	61.4*	0.4	0.4	60.9*	-9.7
CCCCc1n[nH]c2c1C(=O)CC(C)(C)C2	-20.7	35.7	0.6	0.6	37.9	x
O=C(/C=C/c1ccc(Br)cc1)N1CCN(c2cccc(C(F)(F)F)c2)CC1	-0.5	x	x	x	x	x
COc1cccc(CNc2ccc(N3CCC(C)CC3)cc2)c1OC	-5.6	x	x	x	x	0.8
COC(=O)[C@@]1(Cc2ccc(OC)cc2)[C@H]2c3cc(C(=O)N4CCCC4)n(CCN4CCNC4=O)c3C[C@H]2CN1C(=O)c1ccccc1	20.1	x	x	x	x	x
CC(Sc1nnc(Cc2cccs2)n1C1CCCCC1)C(=O)NCc1ccco1 (stereo not given)	26.5	43.3	0.6	0.3	75.0*	-2.6
CCOc1ccccc1N1CCN(c2nc(N)c(C#N)c(CC#N)c2C#N)CC1	-4.3	27.3	0.7	1.4	-44.0	4.5
CSC(=NC1CCCCC1)NS(=O)(=O)c1ccccc1	-29.8	79.7*	0.2	0.6	43.7	x
C=CCn1c(SCC(=O)c2cccs2)nc2sc(CC)cc2c1=O	12.5	-1.6	1	0.7	25.4	-20.7
Nc1nnc(COc2cccc(C(F)(F)F)c2)s1	-3.1	63.9*	0.4	1	0.2	x
CCC(C)NC(=O)C1CN(S(=O)(=O)c2ccccc2)CCN1S(=O)(=O)c1ccccc1 (stereo not given)	-23.5	66.3*	0.3	0.8	22.8	x
COC(=O)[C@H](Cc1ccccc1)NC(=O)NCc1cccs1	3.1	62.9*	0.4	0.8	19.8	-12.0
CCN(CC)S(=O)(=O)c1ccc(NC(=O)c2c(-c3ccccc3)noc2C)cc1	-9.6	64.7*	0.4	0.5	45.9	x

Bioassay records (PubChem BioAssay)
